IP6K1 inhibitor – inhibitors of human IP6K1 | IP6K1 kinase, ADP-Glo luminescence, 2 h; hits give low values | activity change, % (series mostly up to about 58 µM) | hit rate 0.81% among 140,000 | AID 1645851; in the data active means activity change below about -25%; further: on the % scale 0 is the no-effect control and ±100 the full control effect
Target sequence (Q92551 whole entry, looked up): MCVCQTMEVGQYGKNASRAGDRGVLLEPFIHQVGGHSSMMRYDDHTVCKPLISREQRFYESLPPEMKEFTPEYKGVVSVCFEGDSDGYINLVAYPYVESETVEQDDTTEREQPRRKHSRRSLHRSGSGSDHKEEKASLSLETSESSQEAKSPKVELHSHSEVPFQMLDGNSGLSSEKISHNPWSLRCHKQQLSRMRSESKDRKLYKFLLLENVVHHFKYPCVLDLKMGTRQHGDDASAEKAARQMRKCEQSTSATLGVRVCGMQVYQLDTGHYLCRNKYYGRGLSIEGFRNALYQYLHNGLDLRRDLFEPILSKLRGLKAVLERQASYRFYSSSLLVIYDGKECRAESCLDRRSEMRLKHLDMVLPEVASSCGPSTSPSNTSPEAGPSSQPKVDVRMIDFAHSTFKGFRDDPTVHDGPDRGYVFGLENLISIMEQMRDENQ
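ADP-Glo luminescence measures ADP made by human IP6K1 during a 2 h RT reaction with ATP/IP6 (mix at 1.3 mM/130 uM); top library doses 57.5 and 19.1 uM final.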
SNCA expr inhib – SNCA gene expression inhibition; HEK-293 SNCA-luciferase knock-in, luminescence, 24 h; Potency, µM (titrated, usually from 57.2 µM), for the others: at the top dose activity change, negative = inhibition, actives largely listed as inhibitors; hit rate 0.17% among 140,000; AID 1671194;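 further: potency means the concentration at half of the fitted maximal effect; plate controls were DMSO cells for no effect and cell-free wells for full effect; nearly all actives have a fitted effect of over 45% in size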
FLuc inh-1 – Photinus pyralis luciferase inhibition | hit rate 2.5% among 76,000 | Potency, µM (titrated, usually from 115 µM), usual class: inhibitors | purified P. pyralis luciferase, luminescence, biochemical | AID 1347043 | P08659; further: potency means the concentration at half of the fitted maximal effect; on the % scale 0 is the no-effect control and ±100 the full control effect; nearly all actives have a fitted effect of over 65% in size
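Luminescence read by CCD imager after adding enzyme (10nM final) to wells holding compound, titrated in qHTS. Substrates 10uM each D-luciferin and ATP; buffer 50mM Tris acetate pH 7.5, 10mM Mg acetate, Tween-20, BSA.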
SNCA viab count – reduces viability of HEK-293 SNCA reporter cells; Potency, µM (highest dose often 57.1 µM), without a hit: at the top dose activity change, negative = cytotoxicity, hits mostly cytotoxic; HEK-293-SNCA-luc viability, GF-AFC fluorescence, 24 h; AID 1671193; hit rate 0.12% among 150,000;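 further: potency means the concentration at half of the fitted maximal effect; 0% = DMSO-treated cells and -100% = medium-only wells without cells; nearly all actives have a fitted effect of over 30% in size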
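Cytotoxicity counterscreen: after 24 h compound treatment of genome-edited SNCA-luciferase HEK-293 cells, live-cell protease substrate GF-AFC read by fluorescence after 30 min; activity scaled between DMSO (0%) and medium-only (-100%), curves Hill-fitted.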
HEK293 tox – HEK 293 cell cytotoxicity | HEK 293 viability, ATP luminescence (CellTiter-Glo), 48-72 h | Potency, µM (titrated, usually from 115 µM), for inactives: at the top dose activity change, negative = cytotoxicity, most hits filed as inhibitors | hit rate 6.6% among 94,000; further: potency means the concentration at half of the fitted maximal effect; on the % scale 0 is the no-effect control and ±100 the full control effect; nearly all actives have a fitted effect of over 60% in size
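Pintool-delivered compounds were incubated with HEK 293 cells (250 cells/well) at 37 degree Celsius for 48 or 72 hr. ATP-dependent luminescence (CellTiter-Glo) then reported remaining viable cells.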
NIH3T3 tox – kills NIH 3T3 cells; Potency, µM (highest dose often 96.7 µM), for the others: at the top dose activity change, negative = cytotoxicity, most hits filed as inhibitors; hit rate 4.3% among 94,000; NIH 3T3 viability, CellTiter-Glo ATP luminescence, 48-72 h; further: potency means the concentration at half of the fitted maximal effect; on the % scale 0 is the no-effect control and ±100 the full control effect; nearly all actives have a fitted effect of over 55% in size
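NIH 3T3 cells at 400 cells/well received 23 nL of compound by pintool and were incubated 48 or 72 h at 37 °C. Viability was read as ATP-coupled CellTiter-Glo luminescence.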
FLuc SDR -ATP – stabilizes firefly luciferase without ATP | shares compounds with FLuc inh-1 | Potency, µM (titrated, usually from 32.7 µM), without a hit: at the highest dose activation (signal gain), usual class: activators | hit rate 7.8% among 1,300 | Purified FLuc-C-HiBiT, Nano-Glo HiBiT luminescence, no ATP; further: potency means the concentration at half of the fitted maximal effect; nearly all actives have a fitted effect of over 55% in size
FLuc SDR ATP – stabilizes firefly luciferase with ATP present | hit rate 8.7% among 1,300 | shares compounds with FLuc inh-1 | purified FLuc-C-HiBiT + ATP, HiBiT complementation luminescence | Potency, µM (top dose mostly 32.7 µM), inactives show at the highest dose activation (gain of signal), usual class: activators;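 further: signal reports ligand binding via conformational change of the enzyme rather than luciferase catalysis; potency means the concentration at half of the fitted maximal effect; % of control where 0% means no effect; nearly all actives have a fitted effect of over 55% in size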
FLuc inh-2 – firefly luciferase enzyme inhibition. shares compounds with FLuc inh-1. Potency, µM (top dose mostly 32.7 µM), inactives show at the top dose activity change, negative = inhibition, usual class: inhibitors. purified FLuc-C-HiBiT enzyme, luciferin luminescence. hit rate 42% among 1,300; further: potency means the concentration at half of the fitted maximal effect; on the % scale 0 is the no-effect control and ±100 the full control effect; nearly all actives have a fitted effect of over 70% in size
Numbers without * were called inactive; [ ] = dose if it differs, or a comment. Only some compounds are listed: those with a hit (about 7.3% of all), similar ones and a draw of the others. Unless noted, the call rests on the fitted dose curve; in most records, active means well fitted curve in the direction sought with a large enough effect; inconclusive means small, poorly fitted or top-dose-only effect, or another doubt; inactive means no such curve, though single readings can be large; an effect the other way counts as inactive or inconclusive.

Results for Cc1nn(-c2ccccc2)c2c1C(C(C)C)N(C1CN([S+](=O)([O-])c3cccs3)C1)C2=O (centres undefined) ?
IP6K1 inhibitor: 14; HEK293 tox: inconclusive; NIH3T3 tox: -29%

What do the screens show for `COc1ccc(-c2cc3c(cn2)CN(Cc2ccncc2)CCN3)cc1`?
IP6K1 inhibitor: -18; SNCA expr inhib: -14%[87.6 µM]; FLuc inh-1: 3.2µM*; SNCA viab count: 9%[87.6 µM]; HEK293 tox: inconclusive; NIH3T3 tox: inconclusive; FLuc SDR -ATP: 25%[49.3 µM]; FLuc SDR ATP: inconclusive; FLuc inh-2: inconclusive

What do the screens show for `COc1ccc(-c2cn3cc(C(=O)NC4CCCCC4)nc3s2)cc1`?
IP6K1 inhibitor: -1; SNCA expr inhib: 0%; SNCA viab count: 7%; HEK293 tox: -30%; NIH3T3 tox: -11%

How did COC(=O)C1=C(C)N=C2SC=C(CC(=O)NCc3ccccc3)N2C1c1cccc(F)c1 (centres undefined) do in these assays?
IP6K1 inhibitor: -10; SNCA expr inhib: -6%; FLuc inh-1: inactive; SNCA viab count: 9%; HEK293 tox: inconclusive; NIH3T3 tox: inconclusive

How did O=C(Nc1cccc(-c2nc3ccccc3s2)c1)N1CCC(O)C1 (centres undefined) do in these assays?
FLuc SDR -ATP: inconclusive; FLuc SDR ATP: inconclusive; FLuc inh-2: 8.8µM*

How did CCOc1ccc(NC(=O)C2CCN(C(=O)c3ncn4c3COC(c3ccccc3)C4)CC2)cc1 (centres undefined) do in these assays?
IP6K1 inhibitor: 4; SNCA expr inhib: 76%; FLuc inh-1: 13µM*; SNCA viab count: 0%; HEK293 tox: 16%; NIH3T3 tox: inactive; FLuc SDR -ATP: 13%; FLuc SDR ATP: inconclusive; FLuc inh-2: 7µM*

How did O=C1CCN(CC(O)COc2ccccc2)c2ccc(F)cc2CN1Cc1ccccc1 (centres undefined) do in these assays?
IP6K1 inhibitor: -6; HEK293 tox: inconclusive; NIH3T3 tox: inconclusive

What do the screens show for `O=C(NC1CC1)C1CCCN1Cc1ccc(-c2cncnc2)cc1` (centres undefined)?
IP6K1 inhibitor: -11; SNCA expr inhib: -10%; SNCA viab count: 15%; HEK293 tox: inactive; NIH3T3 tox: 0%

Results for Cn1ccc2c(C(=O)NCc3cccnc3)nc(-c3ccc(N4CCOCC4)cc3)cc21 ?
IP6K1 inhibitor: 7; SNCA expr inhib: 94%[87.6 µM]; FLuc inh-1: 14µM*; SNCA viab count: -7%[87.6 µM]; HEK293 tox: 112µM*; NIH3T3 tox: inconclusive; FLuc SDR -ATP: 15%[49.3 µM]; FLuc SDR ATP: 11%[49.3 µM]; FLuc inh-2: inconclusive

How did COc1ccc(C(=O)NCCn2ccn3nc(-c4ccc(C)cc4C)cc3c2=O)c(C)c1 do in these assays?
IP6K1 inhibitor: -9; SNCA expr inhib: 8%; FLuc inh-1: 3.5µM*; SNCA viab count: inconclusive; HEK293 tox: inconclusive; NIH3T3 tox: inconclusive; FLuc SDR -ATP: 24%; FLuc SDR ATP: 15%; FLuc inh-2: 5µM*

Results for CS(=O)(=O)c1cnc(NCc2ncc[nH]2)nc1C1CCCNC1 (centres undefined) ?
IP6K1 inhibitor: 8; SNCA expr inhib: 4%; FLuc inh-1: inactive; SNCA viab count: -11%; HEK293 tox: -11%; NIH3T3 tox: -12%

How did NC(=O)c1cccc(-c2cc3c(cn2)CN(Cc2ccccc2)CCN3)c1 do in these assays?
IP6K1 inhibitor: 8; SNCA expr inhib: -6%[87.6 µM]; FLuc inh-1: 14µM*; SNCA viab count: -19%[87.6 µM]; HEK293 tox: inconclusive; NIH3T3 tox: -20%[138 µM]; FLuc SDR -ATP: 17%[49.3 µM]; FLuc SDR ATP: 12%[49.3 µM]; FLuc inh-2: inconclusive

Results for Cc1nonc1COc1ccc(C(=O)Nc2cccc(-c3nc4ccccc4s3)c2)cc1 ?
FLuc SDR -ATP: 9%; FLuc SDR ATP: 10%; FLuc inh-2: inconclusive

Results for CC(C)N1CCN(c2ccc3nnc(C4CCC4)n3n2)CC1 ?
IP6K1 inhibitor: 5; SNCA expr inhib: -12%; FLuc inh-1: inactive; SNCA viab count: -1%; HEK293 tox: 0%; NIH3T3 tox: -4%

What do the screens show for `O=C(NCCCc1ccccc1)c1cn2cc(-c3cccc(C(F)(F)F)c3)sc2n1`?
IP6K1 inhibitor: -2; SNCA expr inhib: 16%; SNCA viab count: -17%; HEK293 tox: inconclusive; NIH3T3 tox: inconclusive

What do the screens show for `COCCN1CCNc2cc(-c3cccc(OC)c3)ncc2C1`?
FLuc SDR -ATP: inconclusive; FLuc SDR ATP: 14%[49.3 µM]; FLuc inh-2: 20µM*

What do the screens show for `COc1ccc(C(=O)N2CCCCCCNC(=O)[C@@H]3CCC[C@@H]32)c(OC)n1`?
IP6K1 inhibitor: -4; SNCA expr inhib: 9%; FLuc inh-1: inactive; SNCA viab count: -6%; HEK293 tox: -11%; NIH3T3 tox: -11%

Results for O=C1CC2(CCN(C(=O)C3CCCN3C(=O)c3ccc(Cl)nc3)CC2)Oc2ccccc2N1 (centres undefined) ?
IP6K1 inhibitor: -3; SNCA expr inhib: 17%; SNCA viab count: -15%; HEK293 tox: -17%; NIH3T3 tox: -11%

What do the screens show for `O=C(CCCS(=O)(=O)c1ccc(Cl)cc1)Nc1ccc(O)c(-c2nc3ccccc3s2)c1`?
FLuc SDR -ATP: 17%; FLuc SDR ATP: 10%; FLuc inh-2: 0%

What do the screens show for `CCN(CC)S(=O)(=O)c1ccc2oc(C(=O)N(C)Cc3ccccc3)c(C)c2c1`?
IP6K1 inhibitor: -11; SNCA expr inhib: 15%; SNCA viab count: -7%

How did CC(C)c1ccc(NC(=O)O[C@@H]2CO[C@H]3[C@@H]2OC[C@@H]3NS(=O)(=O)c2cccs2)cc1 do in these assays?
IP6K1 inhibitor: -12; SNCA expr inhib: 0%; FLuc inh-1: 11µM*; SNCA viab count: -3%; HEK293 tox: inconclusive; NIH3T3 tox: inconclusive; FLuc SDR -ATP: 16%; FLuc SDR ATP: 10%; FLuc inh-2: inconclusive
